The supplement of paper PMC6555819

These sequences were tested on LXRa homodimer (NR concentration 270 nM) (assay: PBM binding z-score (relative to random genomic background probes); higher = stronger binding; sequences stand for … in GC…GCGATTGACAGCGTAGAATGAAGG).
Procedure, shortened: (§1)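 Regression normalization was applied to scanned fluorescence from custom Agilent 4×180K protein-binding microarrays. Before scanning, arrays were incubated 1 h with ligand-free nuclear receptor dimers, and binding was detected with antibodies against each partner (one per run). Binding z-scores use the random background probes as reference.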

| Sequence | PBM binding z-score |
| --- | --- |
| CGTCCAAGGTCAAGGTTAGTGAAAGAGACTCGAA | 0.37 |
| TCTGCTAGATCAGTTGGTCAGCTAACGAGCTGCC | -1.07 |
| TCATATAGTTAAATGCTAGGTGAAAGTCCGATCT | 0.335 |
| CCAACTGGGGCATAAGGTTACCATAAGCCAGCCC | -0.161 |
| ATCTCTAGGTAACAAGTGCAGTGAAAGAGAGGAC | -0.0829 |
| GCATATAGGTAAAACAAGGTGAAAGTCCGATTGT | -0.3 |
| TTACCAAGGTGAAAGGCCGTTGATGCACGCCTTG | -0.517 |
| CCTATTAGTTGACCAGAAGGGCAACCGAAGCTCG | 0.36 |
| TCTCGGAGGACACGAAGATCAGAGCTTTCCAGAG | -0.688 |
| TCTGCTAGGTCAACGATGGTCAGCCAATCTGCTA | -0.0342 |
| CCGACTGGGGCATAAGGTTACGATAAGCCAGCCC | -0.328 |
| ACTAGCAGGCCAAGGGTCACCCAAGATTAGTCCG | 0.036 |
| ACTTACGGGTCAACGAGGTAATAGCACGCGTATA | 0.29 |
| GCTACCAGGCCATTTGGGTCACTCAATGACGGGC | -0.549 |
| TCGAGTAGGTTAGTCGGGGCATTCATCCAACATA | 0.0686 |
| CGAACTAGCTCAGAACAGGACAGTGAAGGATGAT | -0.0403 |
| TCATATAGGTAAAGGCGAAAGTCGAACGATATGA | -0.495 |

These sequences were tested on LXRb:RXRa (NR concentration 270 nM, RXRa partner concentration 90 nM) in the same assay as above.
Procedure, shortened: as §1

| Sequence | PBM binding z-score |
| --- | --- |
| TTACCAAGGTGAAAGTCGTTGATCCCTCTGTAGA | 0.587 |
| GTACGAAGGTGAATAGGTCGTTGATGAGTAGGCG | 0.505 |
| TGTTGTAGATCAACAGGAGGTTAAGAAAGATCGA | 0.701 |
| TCATATAGGTAAATGCTAGGTGAGAGTCCGATCT | 0.0109 |
| GATACAGTGTCAGCTAGAGGCCAGAGTATGGAAA | -0.763 |
| CCTACTGGGACACGAAAGGTCATTGATTCAGTGA | 4.17 |
| TCTCGGAGGACACGAGAGGTCAGAGCTCGACATC | 2.53 |
| CGTCGAAGGTCAAAGGTCAGTGAAGAGATGACGG | 6.62 |
| TCTACAGGGTCAAAGGCCAGAGTACGAATGTCGA | 4.11 |
| TCTAGCAGGCCAGAGGATCACTCAAGAGGTACGG | -0.773 |
| CCTACTGGGCCAAAGGTTATTGATTCCAATGCTC | 1.76 |
| CGTCCAAGGTCAATGGTAGGTCAGTGAAAGCATT | 4.27 |
| TCTCGGAGGAGACGAAAGGTCAGAGCTCGACATC | 2.59 |
| TGAATGAGTTTATAAGATCAGGGAACGTTGCAAA | -0.209 |
| ATCTCTAGGTAAAGATAGTTCGGTGAATGCAAAT | 0.0902 |
| AGAACGAGGGCACGCTGAGTTGAAAGCAGAGTAG | 0.276 |
| TGAATGAGGTTATACGATCAGGGAACGTTGCAAA | 1.05 |
| TGAATGAGATTAAAGATCAGGGAACGTGGCGTCG | -0.322 |
| GATACAGGGTCACCTAGAGGCCAGAGTATGGAAA | 3.99 |
| CTGGAAAGGTCGTGCTCAGGTGAGTATACCAAAC | 2.7 |

| Sequence | PBM binding z-score |
| --- | --- |
| TTACCAAGGTGTAAGGTCGTTGATGCACGCCTTG | 0.478 |
| CGTCAAAGTTCAACTAAGGTACCGTAAAGCACGC | 4.18 |
| CGTCCAAGGTCAAGGTTAGTGAAAGAGACTCGAA | 3.88 |
| TCTGCTAGATCAGTTGGTCAGCTAACGAGCTGCC | -0.988 |
| TCATATAGTTAAATGCTAGGTGAAAGTCCGATCT | 0.729 |
| CCAACTGGGGCATAAGGTTACCATAAGCCAGCCC | 0.858 |
| ATCTCTAGGTAACAAGTGCAGTGAAAGAGAGGAC | -0.182 |
| GCATATAGGTAAAACAAGGTGAAAGTCCGATTGT | 0.461 |
| TTACCAAGGTGAAAGGCCGTTGATGCACGCCTTG | 0.397 |
| CCTATTAGTTGACCAGAAGGGCAACCGAAGCTCG | 0.332 |
| TCTCGGAGGACACGAAGATCAGAGCTTTCCAGAG | -0.685 |
| TCTGCTAGGTCAACGATGGTCAGCCAATCTGCTA | 1.57 |
| CCGACTGGGGCATAAGGTTACGATAAGCCAGCCC | 0.815 |
| ACTAGCAGGCCAAGGGTCACCCAAGATTAGTCCG | 2.76 |
| ACTTACGGGTCAACGAGGTAATAGCACGCGTATA | 3.61 |
| GCTACCAGGCCATTTGGGTCACTCAATGACGGGC | 0.301 |
| TCGAGTAGGTTAGTCGGGGCATTCATCCAACATA | 0.86 |
| CGAACTAGCTCAGAACAGGACAGTGAAGGATGAT | -0.877 |
| TCATATAGGTAAAGGCGAAAGTCGAACGATATGA | 0.229 |
